Here are results for 28 compounds from PubChem BioAssay.

This test is described as follows: small molecules captured by biotinylated probe aFSTL3 – biochemical, small-molecule microarray, fluorescence 635/667, stem cell growth factor project, primary screen (AID 1064).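 Also: measures binding of the biotinylated anti-FSTL3 antibody to printed compounds.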 As to conditions: higher = more signal.
For the compound `Cc1ccc(S[C@]2(C(=O)O)CC(=O)N(Cc3cc(C(F)(F)F)cc(C(F)(F)F)c3)[C@@H]2c2ccc(CO)cc2)cc1`, the composite z-score amounted to 0.591.
In the case of `CCOC(=O)[C@H]1[C@@H]2C(=O)N3CCC[C@H]3[C@H](O[Si](C(C)C)(C(C)C)C(C)C)[C@H]2C=C2CCN(S(=O)(=O)c3ccc(C)cc3)C[C@H]21`, the composite z-score was -0.646.
Turning to `CO[C@H]1O[C@H](CO)[C@@H](OC(=O)Nc2ccccc2-c2ccccc2)[C@H](OC(=O)Nc2ccc3c(c2)OCO3)[C@H]1OC(=O)Nc1ccc2c(c1)OCO2`, the composite z-score is -0.0811.
The result for `COc1ccccc1CN1C(=O)c2ccccc2[C@@]2(Cc3ccccc3N(CC(F)(F)F)C2=O)[C@@H]1c1ccc(CO)cc1` reads -0.951; that for `CN(C)C(=O)[C@@]1(Cc2ccccc2CN=[N+]=[N-])N=C(c2ccc(OCCCO)cc2)O[C@H]1c1ccccc1CN=[N+]=[N-]`, 0.262; that for `COc1ccc(CCN2C(=O)[C@@]3(Cc4ccccc42)c2ccccc2C(=O)N(Cc2ccccc2OC)[C@H]3c2ccc(CO)cc2)cc1`, 0.502.
Next, `O=C1C2C=CC(C(O)c3ccc(Br)cc3)N(Nc3ccccc3F)C2C(=O)N1c1ccccc1` (stereo not drawn): -0.436; `C=CCC(OC(C)=O)[C@@H]1[C@@H](N(Cc2cccc3ccccc23)C(=O)Cc2ccc(OC)cc2)c2cc(OCCCO)ccc2N1C(=O)c1ccc2ccccc2n1` (stereo partly drawn): -0.192.
Next, `COC(=O)C(CC#Cc1ccc2c(c1)[C@]1(C(=O)N2)[C@H](c2ccccc2OCCO)N2[C@H](c3ccccc3)[C@H](c3ccccc3)OC(=O)[C@H]2[C@@H]1C(=O)NC[C@H](O)c1ccccc1)C(=O)OC`: -0.881.
`COc1ccc([Si](C)(C)[C@H]2[C@H](CCO)O[C@@]3(C(=O)N(Cc4cccc(N5C(=O)COc6ccccc65)c4)c4ccccc43)[C@@H]2C)cc1` had a composite z-score of 0.295.
Consider `CCCCCCc1nc(C2CC2)cc2c1[Si](C(C)C)(C(C)C)OC2`, for which the composite z-score was 0.355.
The result for `C=CCNC(=O)[C@@H]1[C@H]2C(=O)O[C@H](c3ccccc3)[C@H](c3ccccc3)N2[C@H](c2ccc(O)cc2)[C@@]12C(=O)N(C(=O)OCCOC)c1ccc(C#CC3(O)CCCCCC3)cc12` reads 0.564; that for `CC(CO)N1C(=O)[C@@H]2[C@H]3C(=O)OCC=C[C@H]3OC23C=CCN(Cc2ccccc2)C(=O)[C@@H]13` (stereo partly drawn), 0.0457; that for `[N-]=[N+]=NCc1ccccc1C[C@@]1(C(=O)NCc2ccccc2)N=C(c2ccc(OCCCO)cc2)O[C@@H]1c1ccccc1N=[N+]=[N-]`, 0.298.
The result for `C=CCN1Cc2ccccc2[C@H]2OC(c3ccc(OCCCO)cc3)=N[C@@]2(CC=C)C1=O` reads 0.451.
Next, `Cc1cc(C)cc(N2C(=O)CSC2c2cccc([N+](=O)[O-])c2)c1` (stereo not drawn): -0.0703; `CCOc1cc(C(O)C2C=CC3C(=O)N(C)C(=O)C3N2Nc2ccccc2)ccc1O` (stereo not drawn): -0.329.
As for `[N-]=[N+]=Nc1ccccc1C[C@]1(C(N)=O)N=C(c2ccc(OCCCO)cc2)O[C@H]1c1ccccc1N=[N+]=[N-]`, the composite z-score was determined as 0.12.
Next, `NC(=O)NCC#Cc1ccc2c(c1)[C@]1(C(=O)N2)[C@H](C(=O)O)[C@H]2C(=O)O[C@H](c3ccccc3)[C@H](c3ccccc3)N2[C@@H]1c1ccc(OCCO)cc1`: 0.131.
The result for `CCCCCCc1nc(C2CC2)cc2c1[Si](C(C)C)(C(C)C)O[C@H]2c1ccccc1` reads 0.0483; that for `COc1cc2c(cc1OC)CN(C(=O)[C@@H]1[C@H]3C(=O)O[C@H](c4ccccc4)[C@H](c4ccccc4)N3[C@H](c3ccc(OCCO)cc3)[C@@]13C(=O)Nc1ccc(C#CC4(O)CCCCCC4)cc13)CC2`, -0.543; that for `O=C1C[C@@](C(=O)NCCN2CCOCC2)(c2ccc([N+](=O)[O-])cc2)[C@@H](c2ccc(CO)cc2I)N1C1CCCCC1`, -0.218.
Next, `COC(=O)[C@@]1(Cc2ccc(F)cc2)[C@H]2c3cc(C(=O)N4CCCC4)n(CCc4ccc(O)c(O)c4)c3C[C@H]2CN1C(=O)c1ccccc1`: 1.41.
In turn, `CC(C)N1C(=O)C[C@@](C(=O)NCCCN(C)C)(c2ccc([N+](=O)[O-])cc2)[C@H]1c1ccc(CO)cc1` came in with a composite z-score of -0.153.
Next, `COC(=O)C1=CC(CCCO)=CC(C2CC2)N(C)C=C1C(=O)OC` (stereo not drawn): 0.0334; `COC(=O)c1c(CC[C@@H](CO)NC(=O)N2CCC[C@H]2Cn2cc(Cc3ccccc3)nn2)oc(C(C)=O)c1C(=O)OC`: -0.506.
Next, `O=C(N1CCCCC1)[C@@]1(CCS(=O)(=O)c2ccccc2)COC(c2ccc(OCCCO)cc2)=N1`: 1.02; `CC1=C[C@@]2(CO)C(=O)[C@]3(CO3)[C@@H]1[C@H]1[C@]2(C)C=C(CO)C(=O)[C@]12CO2`: -0.457.
